From the supplement of paper PMC10849652
About 7,900 targets were measured; listed, in parts, are those with a hit and a random draw of the rest. About 0.6% of all pairs of compound and target were hits. Values without a mark were called inactive.

Key:
Test in all cases: log2 fold change, soluble protein after heating vs DMSO (PISA); higher = thermal stabilisation; K562 cells, 10 uM, 30 min; active = over 0.2 and 3.5 SD of the protein, either way, in both replicates (recomputed)
erlotinib = compound: C#Cc1cccc(Nc2ncnc3cc(OCCOC)c(OCCOC)cc23)c1 [erlotinib]
In short: (§1)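 Soluble protein was quantified by TMTpro 16plex LC-MS/MS after channel sums were equalised. It was obtained as the supernatant after 21,000xg for 90 min from pooled aliquots of K562 cells (2×10^6 cells/mL, 10 μM compound, 30 min) heated for 3 min across 48°C-58°C and extracted in PBS with 0.5% NP-40 at 4°C. Thermal stability values are relative to control samples and come from duplicates. They are given as log2 fold changes.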

[1] = compound: C/C(=N\NC(=O)C1=CC(=CC=C1)S(=O)(=O)N2CCOCC2)/C3=C(C=CC(=C3)Cl)O
In short: as §1

[2] = compound: C1=CC(=C(C=C1Cl)C2=NC3=NC=CN=C3C(=N2)NC4=CC=NC=C4)F
In short: as §1

[3] = compound: C1=CC(=CC=C1C2=NC3=C(N2)C=C(C=C3)C(=O)N)OC4=CC=C(C=C4)Cl
In short: as §1

[4] = compound: C1=CC2=C(C=CC(=C2)/C=C\3/C(=O)NC(=NCC4=CC=CS4)S3)N=C1
In short: as §1

[5] = compound: C1=CC2=NC=CN=C2C=C1/C=C/3\C(=O)NC(=O)S3
In short: as §1

[6] = compound: C1=CC=C(C=C1)C2=NC(=C(N2)C3=CC=NC=C3)C4=CC(=C(C=C4)Cl)O
In short: as §1

[7] = compound: C1=CC=C2C(=C1)C3=NNC4=CC=CC(=C43)C2=O
In short: as §1

[8] = compound: C1CCN(C1)C(=O)NC2=CC=CC(=C2)NC3=NC=C(C(=N3)NCCC4=CN=CN4)Br
In short: as §1

[9] = compound: C1CN(CCC1(CC2=CC=C(C=C2)Cl)N)C3=NC=NC4=C3C=CN4
In short: as §1

IRAK-1-4 Inhibitor I = compound: C1COCCN1CCN2C3=CC=CC=C3N=C2NC(=O)C4=CC(=CC=C4)[N+](=O)[O-] [IRAK-1-4 Inhibitor I]
In short: as §1

ibrutinib = compound: C=CC(=O)N1CCC[C@@H](n2nc(-c3ccc(Oc4ccccc4)cc3)c3c(N)ncnc32)C1 [ibrutinib]
In short: as §1

[10] = compound: CC(=O)c1cnc2ccc(-c3cc(Cl)c(O)c(Cl)c3)nc2c1N[C@H]1CC[C@H](CN(C)C)CC1
In short: as §1

ralimetinib = compound: CC(C)(C)Cn1c(N)nc2ccc(-c3[nH]c(C(C)(C)C)nc3-c3ccc(F)cc3)nc21 [ralimetinib]
In short: as §1

[11] = compound: CC(C)(O)CC(=O)NCCn1ccc2ncnc(Nc3ccc(Oc4cccc(C(F)(F)F)c4)c(Cl)c3)c21
In short: as §1

[12] = compound: CC(C)C1=C2N=C(C=C(N2N=C1)NCC3=CC=CC=C3)NCCCCCCN
In short: as §1

[13] = compound: CC(C)C[C@@H](C=O)NC(=O)[C@H](CC(C)C)NC(=O)[C@H](CC(C)C)NC(=O)OCc1ccccc1
In short: as §1

pinometostat = compound: CC(C)N(C[C@H]1O[C@@H](n2cnc3c(N)ncnc32)[C@H](O)[C@@H]1O)[C@H]1C[C@@H](CCc2nc3cc(C(C)(C)C)ccc3[nH]2)C1 [pinometostat]
In short: as §1

[14] = compound: CC1=C(C(CC(=O)N1)C2=CC=C(C=C2)C(F)(F)F)C(=O)NC3=C(C=C4C(=C3)C=NN4)F
In short: as §1

[15] = compound: CC1=C(C2=C(C=C1)C(=O)C3=CC=CC=C3N2CCCN)C
In short: as §1

Chain of UniProt P04066 (P04066 whole entry, looked up): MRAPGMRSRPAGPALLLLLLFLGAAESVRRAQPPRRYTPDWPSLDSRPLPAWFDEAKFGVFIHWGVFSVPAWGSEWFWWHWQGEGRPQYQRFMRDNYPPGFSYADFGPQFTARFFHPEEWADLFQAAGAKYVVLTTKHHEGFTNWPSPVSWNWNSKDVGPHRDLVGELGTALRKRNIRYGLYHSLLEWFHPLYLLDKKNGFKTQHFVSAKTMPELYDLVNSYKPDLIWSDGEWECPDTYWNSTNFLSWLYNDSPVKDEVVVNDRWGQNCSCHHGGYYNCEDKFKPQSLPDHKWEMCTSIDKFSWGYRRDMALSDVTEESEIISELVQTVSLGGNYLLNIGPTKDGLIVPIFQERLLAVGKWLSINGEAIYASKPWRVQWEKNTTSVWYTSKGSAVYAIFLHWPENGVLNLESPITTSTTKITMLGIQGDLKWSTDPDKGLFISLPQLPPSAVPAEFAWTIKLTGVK
Chain of UniProt Q96I24 (Q96I24 whole entry, looked up): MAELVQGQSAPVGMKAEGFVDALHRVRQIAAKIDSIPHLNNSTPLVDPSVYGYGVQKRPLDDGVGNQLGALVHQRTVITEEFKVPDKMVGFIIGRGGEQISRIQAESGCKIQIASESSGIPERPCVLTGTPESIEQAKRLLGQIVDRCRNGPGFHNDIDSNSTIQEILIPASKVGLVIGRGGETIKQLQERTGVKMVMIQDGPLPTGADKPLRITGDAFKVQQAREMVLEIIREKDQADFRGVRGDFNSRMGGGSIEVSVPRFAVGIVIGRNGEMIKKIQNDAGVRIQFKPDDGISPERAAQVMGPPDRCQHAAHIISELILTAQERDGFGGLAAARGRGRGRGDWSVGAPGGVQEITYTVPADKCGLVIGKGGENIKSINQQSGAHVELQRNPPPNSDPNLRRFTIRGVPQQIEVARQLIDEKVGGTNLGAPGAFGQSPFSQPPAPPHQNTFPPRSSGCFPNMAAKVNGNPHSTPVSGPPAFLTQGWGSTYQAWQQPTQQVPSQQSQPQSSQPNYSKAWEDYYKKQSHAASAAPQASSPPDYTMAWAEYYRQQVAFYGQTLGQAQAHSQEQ
Chain of UniProt P40939 (P40939 whole entry, looked up): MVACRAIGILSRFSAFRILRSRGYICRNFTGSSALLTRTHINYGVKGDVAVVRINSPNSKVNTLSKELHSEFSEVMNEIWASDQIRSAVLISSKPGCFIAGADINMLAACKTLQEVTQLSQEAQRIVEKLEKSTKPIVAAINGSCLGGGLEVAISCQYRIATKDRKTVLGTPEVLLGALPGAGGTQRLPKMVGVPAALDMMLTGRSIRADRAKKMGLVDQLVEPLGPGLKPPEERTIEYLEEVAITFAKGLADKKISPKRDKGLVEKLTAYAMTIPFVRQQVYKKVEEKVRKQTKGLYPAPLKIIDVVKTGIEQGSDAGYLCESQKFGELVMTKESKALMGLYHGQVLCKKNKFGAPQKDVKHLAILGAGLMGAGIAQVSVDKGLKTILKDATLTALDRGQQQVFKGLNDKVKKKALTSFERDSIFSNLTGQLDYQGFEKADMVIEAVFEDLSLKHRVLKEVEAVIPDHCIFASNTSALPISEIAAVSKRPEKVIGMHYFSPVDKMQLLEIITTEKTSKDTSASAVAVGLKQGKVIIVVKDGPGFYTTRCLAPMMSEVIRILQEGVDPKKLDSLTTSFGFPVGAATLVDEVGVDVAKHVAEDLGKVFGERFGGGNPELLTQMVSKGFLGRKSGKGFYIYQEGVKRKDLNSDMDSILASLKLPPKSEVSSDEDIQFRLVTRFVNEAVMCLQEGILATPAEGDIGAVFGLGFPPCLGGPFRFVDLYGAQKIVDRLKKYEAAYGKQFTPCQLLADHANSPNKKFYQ
Chain of UniProt P49448 (P49448 whole entry, looked up): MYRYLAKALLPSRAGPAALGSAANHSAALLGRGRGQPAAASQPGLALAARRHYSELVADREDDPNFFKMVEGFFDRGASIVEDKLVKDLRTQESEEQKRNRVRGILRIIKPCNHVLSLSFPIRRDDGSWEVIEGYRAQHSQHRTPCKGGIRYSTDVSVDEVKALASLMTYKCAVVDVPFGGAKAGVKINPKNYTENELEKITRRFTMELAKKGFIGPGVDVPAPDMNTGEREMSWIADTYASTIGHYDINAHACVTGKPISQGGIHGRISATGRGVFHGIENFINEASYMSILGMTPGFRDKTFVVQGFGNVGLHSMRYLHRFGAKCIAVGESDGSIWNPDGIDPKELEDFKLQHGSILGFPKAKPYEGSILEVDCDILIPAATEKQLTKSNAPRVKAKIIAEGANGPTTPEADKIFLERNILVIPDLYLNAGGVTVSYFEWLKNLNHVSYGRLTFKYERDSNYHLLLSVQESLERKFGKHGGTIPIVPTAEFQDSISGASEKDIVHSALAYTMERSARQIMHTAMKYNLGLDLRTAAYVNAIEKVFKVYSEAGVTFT
Chain of UniProt P30711 (P30711 whole entry, looked up): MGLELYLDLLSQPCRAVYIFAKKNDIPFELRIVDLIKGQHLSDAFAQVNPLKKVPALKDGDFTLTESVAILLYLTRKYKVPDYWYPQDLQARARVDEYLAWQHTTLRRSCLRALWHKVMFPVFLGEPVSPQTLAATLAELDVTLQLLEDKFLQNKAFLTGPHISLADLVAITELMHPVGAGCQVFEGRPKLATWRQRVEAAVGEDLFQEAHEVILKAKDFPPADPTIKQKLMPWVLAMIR
Chain of UniProt P52655 (P52655 whole entry, looked up): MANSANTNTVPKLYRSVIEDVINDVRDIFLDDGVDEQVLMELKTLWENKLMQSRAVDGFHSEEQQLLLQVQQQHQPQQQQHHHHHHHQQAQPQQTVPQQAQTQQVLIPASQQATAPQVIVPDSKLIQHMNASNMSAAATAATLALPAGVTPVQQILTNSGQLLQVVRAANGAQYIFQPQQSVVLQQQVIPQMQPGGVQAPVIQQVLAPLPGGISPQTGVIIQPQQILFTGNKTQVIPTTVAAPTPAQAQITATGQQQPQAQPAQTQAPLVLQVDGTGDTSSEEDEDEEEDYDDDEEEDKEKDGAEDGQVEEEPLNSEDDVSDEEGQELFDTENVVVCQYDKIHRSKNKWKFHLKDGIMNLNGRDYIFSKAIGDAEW
Chain of UniProt O15117 (O15117 whole entry, looked up): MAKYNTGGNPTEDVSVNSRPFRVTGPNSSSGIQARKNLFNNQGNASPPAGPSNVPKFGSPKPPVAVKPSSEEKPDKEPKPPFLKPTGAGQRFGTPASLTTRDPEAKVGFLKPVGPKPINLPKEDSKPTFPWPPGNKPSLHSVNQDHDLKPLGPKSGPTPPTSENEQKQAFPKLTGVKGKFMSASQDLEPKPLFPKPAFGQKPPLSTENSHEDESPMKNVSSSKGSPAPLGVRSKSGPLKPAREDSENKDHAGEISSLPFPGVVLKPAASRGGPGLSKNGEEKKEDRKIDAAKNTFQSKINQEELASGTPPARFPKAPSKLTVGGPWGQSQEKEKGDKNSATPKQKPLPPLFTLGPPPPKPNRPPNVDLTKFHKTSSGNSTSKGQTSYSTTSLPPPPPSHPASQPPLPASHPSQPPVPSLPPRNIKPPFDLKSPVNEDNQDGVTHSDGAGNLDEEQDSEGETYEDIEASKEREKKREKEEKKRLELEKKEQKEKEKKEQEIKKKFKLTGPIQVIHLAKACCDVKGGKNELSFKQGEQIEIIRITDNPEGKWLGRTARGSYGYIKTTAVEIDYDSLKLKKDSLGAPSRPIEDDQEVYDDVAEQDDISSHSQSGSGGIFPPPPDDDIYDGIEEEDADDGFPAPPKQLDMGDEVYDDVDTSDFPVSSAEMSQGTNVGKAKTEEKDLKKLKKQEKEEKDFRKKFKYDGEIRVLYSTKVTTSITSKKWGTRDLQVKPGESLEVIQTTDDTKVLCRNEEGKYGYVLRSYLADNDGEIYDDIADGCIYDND
Chain of UniProt O15228 (O15228 whole entry, looked up): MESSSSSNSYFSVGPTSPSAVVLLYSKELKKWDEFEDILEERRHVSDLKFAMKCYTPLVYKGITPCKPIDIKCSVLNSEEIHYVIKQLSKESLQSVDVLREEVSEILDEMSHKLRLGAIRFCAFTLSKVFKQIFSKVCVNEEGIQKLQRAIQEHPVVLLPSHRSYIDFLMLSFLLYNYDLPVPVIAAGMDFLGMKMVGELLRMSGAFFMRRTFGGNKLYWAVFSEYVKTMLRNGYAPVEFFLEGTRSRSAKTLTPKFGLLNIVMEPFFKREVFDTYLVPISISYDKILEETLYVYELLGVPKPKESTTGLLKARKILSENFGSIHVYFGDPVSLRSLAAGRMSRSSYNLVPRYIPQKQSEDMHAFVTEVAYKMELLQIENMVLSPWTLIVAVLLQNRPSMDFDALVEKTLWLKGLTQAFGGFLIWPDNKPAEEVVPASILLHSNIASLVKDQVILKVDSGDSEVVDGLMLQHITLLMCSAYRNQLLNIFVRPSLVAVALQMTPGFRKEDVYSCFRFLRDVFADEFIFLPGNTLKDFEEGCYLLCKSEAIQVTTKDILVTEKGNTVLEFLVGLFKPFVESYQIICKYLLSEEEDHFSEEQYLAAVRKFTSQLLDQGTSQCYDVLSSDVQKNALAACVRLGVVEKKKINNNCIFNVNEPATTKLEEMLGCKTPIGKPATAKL

Target	log2 fold change (erlotinib)	log2 fold change [1]	log2 fold change [2]	log2 fold change [3]	log2 fold change [4]	log2 fold change [5]	log2 fold change [6]	log2 fold change [7]	log2 fold change [8]	log2 fold change [9]	log2 fold change (IRAK-1-4 Inhibitor I)	log2 fold change (ibrutinib)	log2 fold change [10]	log2 fold change (ralimetinib)	log2 fold change [11]	log2 fold change [12]	log2 fold change [13]	log2 fold change (pinometostat)	log2 fold change [14]	log2 fold change [15]
GNPAT (UniProt O15228)	0.067	0.112	0.075	-0.001	0.073	0.03	0.057	0.019	-0.003	0.058	0.026	-0.007	-0.017	0.02	-0.053	-0.018	-0.014	-0.018	0.004	0.024
GSTT1 (UniProt P30711)	0.037	-0.007	0.275	0.033	0.114	0.037	-0.044	-0.031	0.003	-0.028	-0.054	0.007	0.009	-0.079	-0.079	0.076	-0.005	-0.124	0.139	0.157
FUBP3 (UniProt Q96I24)	-0.059	0.007	0.084	0.019	-0.014	0.069	-0.017	0.002	0.009	0.036	-0.002	-0.002	-0.054	0.023	-0.083	0.15	0.036	-0.017	-0.022	0.387 (active)
FUCA1 (UniProt P04066)	0.01	0.024	0.049	-0.007	0.031	-0.004	-0.004	0.044	0.012	0.018	-0.003	0.018	-0.049	-0.067	0.056	-0.054	0.003	-0.03	-0.008	-0.199
GLUD2 (UniProt P49448)	0.009	-0.028	0.028	0.036	0.003	-0.011	0.03	0.027	-0.005	-0.009	0.025	0.045	0.113	0	0.098	-0.041	0.014	-0.013	-0.098	0.127
HADHA (UniProt P40939)	-0.085	0.122	0.044	-0.18	0.042	0.02	0.07	0.271	-0.214	0.171	-0.001	0.175	-0.358	0.058	-0.132	0.43	-0.116	-0.064	-0.125	0.054
FYB1 isoform 3 (UniProt O15117)	0.019	0.032	-0.02	-0.01	0.057	0.006	0.014	-0.08	-0.041	0	0.009	-0.012	-0.193	0.308	0.06	-0.069	0.226	0.002	-0.075	0.129
GTF2A1 (UniProt P52655)	-0.011	-0.052	0.001	-0.011	-0.094	0.034	-0.021	-0.029	-0.024	0.036	0.068	0.03	0.013	-0.142	-0.106	0.022	-0.06	0.035	0.014	-0.415 (active)
